Assay results published in PubChem BioAssay AID2113 (National Center for Advancing Translational Sciences (NCATS), 2009).
Records with an inconclusive call do not appear. The source made the active and inactive calls. Calls come from the whole dose curve; as a rule, active = well fitted curve in either direction with a large enough effect; inconclusive = small, poorly fitted or top-dose-only effect; inactive = no such curve, though single readings can be large or run the other way.

Molecular target: Lysosomal alpha-glucosidase (Homo sapiens) (UniProt P10253)
Test: Confirmation of Inhibitors and Activators of Human alpha-Glucosidase From Spleen Homogenate;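 for Potency: fluorescence of 4-methylumbelliferone released from a fluorogenic glucopyranoside substrate at pH 5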; for activity change, both directions: 0% is about no effect
Details: alpha-glucosidase enzyme activity; series mostly up to 60.5 µM; activity change, both directions: at the top concentration
Method in brief: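 Fluorogenic assay using human spleen homogenate (1 ug) as enzyme source with 1 mM 4-methylumbelliferyl-alpha-D-glucopyranoside, pH 5.0 citrate buffer, 40 min at 37 C. 4-MU read (Ex 365/Em 440) after NaOH/glycine stop; AC50 from Hill fits.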
Potency is the fitted concentration of half-maximal effect.

| SMILES | activity change, both directions | Potency |
| --- | --- | --- |
| COc1cccc(S(=O)(=O)N2CCOCC2)c1 | -0.379% (inactive) |  |
| COc1ccc(C#Cc2cnc(Cl)c3cncnc23)cc1OC | 2.33% (inactive) |  |
| CN1CCN(S(=O)(=O)c2ccccc2)CC1 | 3.17% (inactive) |  |
| Cc1nnc(SCC(=O)Nc2nsc(-c3ccc(C(C)(C)C)cc3)n2)s1 | -2.15% [at 31.5 µM] (inactive) |  |
| Cc1ccc(N2CCN(S(=O)(=O)c3ccc4c(c3)CC(=O)N4)CC2)cc1 | -16.2% [at 132 µM] (inactive) |  |
| COc1ccc(/C=C/c2nnc(NC(=O)CSc3ccc(Cl)cc3)s2)cc1 |  | inactive |
| CC1CCc2c(nc3ncnn3c2N2CCN(c3ccccc3F)CC2)C1 (stereo unspecified) | -3.74% [at 31.5 µM] (inactive) |  |
| CC(=O)c1ccc(N2CCN(S(=O)(=O)c3ccc4c(c3)oc(=O)n4C)CC2)cc1 | -3.2% (inactive) |  |
| Cc1cc(C)c(C(=O)Cn2cnc3cc([N+](=O)[O-])ccc3c2=O)cc1C | 2.64% [at 31.5 µM] (inactive) |  |
| Nc1ccc(S(=O)(=O)N2CCOCC2)cc1 | 1.95% (inactive) |  |
| COc1cccc2ccc(/C=C/c3ccc4c(c3)OCO4)nc12 | 2.75% (inactive) |  |
| Cc1ccc(S(=O)(=O)N2CCOCC2)cc1C | -0.759% (inactive) |  |
| O=S(=O)(c1ccc2ccccc2c1)N1CCOCC1 | -0.931% (inactive) |  |
| COc1ccc(CCn2c(=S)[nH]c(=O)c3[nH]cnc32)cc1OC | -2.31% (inactive) |  |
| CCC1OC23CCCCC2C(C#N)(C(=N)O3)C1(C#N)C#N (stereo unspecified) | 2.02% [at 31.5 µM] (inactive) |  |
| Cc1sc(-c2cc3ccccc3oc2=O)nc1-c1ccccc1 | 26.5% (inactive) |  |
| Cc1cccc2cc3c(NC(=O)c4ccccn4)nn(C)c3nc12 | 3.35% [at 31.5 µM] (inactive) |  |
| COc1cc(NC(=O)CN2CCN(c3ccccc3F)CC2)c(C)cc1[N+](=O)[O-] | 7.53% [at 31.5 µM] (inactive) |  |

| SMILES | activity change, both directions | Potency |
| --- | --- | --- |
| CC1(C)CC(=O)c2cc(C(=O)NCc3ccco3)c(=O)n(-c3ccc(Cl)cc3)c2C1 | -1.85% [at 31.5 µM] (inactive) |  |
| O=C(O)c1cc2c(ccc3ccccc32)o1 | -0.045% [at 31.5 µM] (inactive) |  |
| CCc1sc(-c2cc3ccc(O)cc3oc2=O)nc1-c1ccccc1 | -3.17% (inactive) |  |
| CCCN1CNc2c(c(=O)[nH]c(=S)n2CCc2cccc(OC)c2)C1 |  | 15.8 µM (active) |
| CC(=O)Nc1cccc2c1C(=O)NC2=O | -1.43% [at 31.5 µM] (inactive) |  |
| CCCN1CNc2c(c(=O)[nH]c(=S)n2CCC(C)C)C1 | -14.7% (inactive) |  |
| C(=C\c1nccc2c1[nH]c1ccccc12)/c1ccc2c(c1)OCO2 | 26.5% (inactive) |  |
| CCOC(=O)c1ccc(NC(=O)c2ccccc2)cc1 | 1.14% [at 31.5 µM] (inactive) |  |
| O=S(=O)(c1ccc(Br)cc1)N1CCOCC1 | 1.29% (inactive) |  |
| O=C1Cc2cc(S(=O)(=O)N3CCN(c4ccc(Br)cc4)CC3)ccc2N1 | -14.2% [at 132 µM] (inactive) |  |
| COC(=O)CSc1cc([N+](=O)[O-])ccc1NC(=O)OC | 6.67% [at 31.5 µM] (inactive) |  |
| O=C(Nc1ccccc1)C1CCN(S(=O)(=O)c2ccccc2)CC1 | 0.601% (inactive) |  |
| CCOC(=O)CCc1cccc2c1CCC2=O | 0.796% [at 31.5 µM] (inactive) |  |
| CCCc1cc(-c2nc(N)ncc2-c2ccc3c(c2)OCCCO3)c(O)cc1OC | -7.94% (inactive) |  |
| Cc1ccc(N/N=C2\CCS(=O)(=O)c3sccc32)cc1 | 1.95% (inactive) |  |
| CC/C(=C(\c1ccccc1)c1ccc(OCCN(C)C)cc1)c1ccccc1 | -10% [at 286 µM] (inactive) |  |
| CCc1ccc(-c2nc(-c3cc4ccc(O)cc4oc3=O)sc2C)cc1 | 25.8% (inactive) |  |
| O=C1c2ccccc2NC(c2cccnc2)N1c1ccccc1F (stereo unspecified) | 8.66% [at 31.5 µM] (inactive) |  |
